Results filed as inconclusive are left out. Unmarked numbers belong to inactive results. Active and inactive are the calls of the source. Calls follow the shape of the dose curve; as a rule, active = well fitted cell-killing curve with a large enough effect; inconclusive = small, poorly fitted or top-dose-only effect, or effect the other way; inactive = no such curve, though single readings can be large or run the other way.
Assay: Viability qHTS for spleen associated tyrosine kinase inhibitor (SYKi) naive MV4-11 cells (AID 1963823); also: nearly all actives have a fitted effect of over 40% in size
Conditions: MV4-11 AML viability, CellTiter-Glo luminescence, 72 h; series mostly up to 45 µM; viability (% of control): at the top concentration
Summary of the method: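 Luminescence from CellTiter-Glo, developed 10 min at room temperature, gave viability of MV4-11 cells never exposed to SYK inhibitor. Cells (500/well) had been incubated with compounds for 72 hr under standard culture conditions.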
Potency is read from the fitted curve at half-maximal effect.

| Structure (SMILES) | viability (% of control) | Potency |
| --- | --- | --- |
| C/C=C/C1OC2=C(C(=O)OC2(C)O)C(O)C1O (stereo not given) | 78.3% | – |
| CC(C)(Cc1nc(-c2ccc(O)cn2)no1)C(=O)NC1=C(C(=O)O)CCCC1 | 74.6% | – |
| O=C1C(Cl)=C(N2CCOCC2)C(=O)N1c1ccc(Cl)c(Cl)c1 | – | 5.63 µM (active) |
| CCCCCCOc1cc2c(cc1N(C)c1ncc(C(=O)O)cn1)C(C)(C)CCC2(C)C | – | 23.1 µM (active) |
| C/C(=C\CO[C@@H]1O[C@H](CO[C@H]2OC[C@](O)(CO)[C@H]2O)[C@@H](O)[C@H](O)[C@H]1O)C(C)(C)O | 71.6% [at 17.3 µM] | – |
| C=CCc1ccc(O[C@@H]2O[C@H](CO[C@@H]3O[C@H](CO)[C@@H](O)[C@H](O)[C@H]3O)[C@@H](O)[C@H](O)[C@H]2O)c(O)c1 | 58.8% [at 17.3 µM] | – |
| C=C(C)C1CCC2(C(=O)O)CCC3(C(=O)O)C(CCC4C5(C)CCC(O)C(C)(C(=O)O)C5CCC43C)C12 (stereo not given) | 54.6% [at 17.3 µM] | – |
| C=C1C(=O)OC2C3=C(C)C(=O)CC3C(C)CC(O)C12 (stereo not given) | – | 13 µM (active) |
| CN[C@@H]1[C@@H](O)[C@@H](O[C@@H]2[C@@H](O)[C@H](O[C@H]3O[C@@H]([C@@H](C)NC)CC[C@H]3N)[C@@H](N)C[C@H]2N)OC[C@]1(C)O | 94.8% | – |
| CCS(=O)c1nc(-c2cccc(OCc3ccccc3)c2)cc(C(F)(F)F)n1 (stereo not given) | – | 2.91 µM (active) |
| O=C1NC(=O)/C(=C\c2ccc3nccc(-c4ccncc4)c3c2)S1 | – | 0.13 µM (active) |
| COc1ccc(C(=O)CC(=O)O)c2c1C=CC(C)(C)O2 | 70% | – |
| C=C1C(=O)O[C@@H]2[C@H]1CCC(C)=C(CCC(=O)O)[C@@]2(C)O | – | 9.2 µM (active) |
| Cn1nnc(-c2ccc(-c3ccc(N4C[C@H](COP(=O)(O)O)OC4=O)cc3F)cn2)n1 | 41.9% | – |
| COc1cc(/C=C/C(=O)OC[C@H]2O[C@@H](OC3CC(C)=C(C(=O)O)C(C)(C)C3)[C@H](O)[C@@H](O)[C@@H]2O)cc(OC)c1O (stereo not given in full) | 72.1% [at 17.3 µM] | – |
| CC(C)[C@H]1CC[C@@]2(O)COC(=O)[C@H]2[C@@H]1/C=C(\CO)C(=O)O | 92.2% | – |
| CC(C)C1CCC(C(=O)N[C@@H](Cc2ccccc2)C(=O)O)CC1 (stereo not given in full) | 70% | – |
| C/C=C(\C)C(=O)O[C@@H]1CC2[C@@H](CC=C3C[C@@H](O[C@H]4C[C@H](OC)[C@H](O[C@H]5C[C@H](OC)[C@H](O[C@@H]6O[C@H](C)[C@@H](O[C@H]7C[C@H](OC)[C@H](O[C@@H]8O[C@H](CO)[C@@H](O)[C@H](O)[C@H]8O)[C@@H](C)O7)[C@H](OC)[C@H]6O)[C@@H](C)O5)[C@@H](C)O4)CC[C@@]32C)[C@@]2(O)CC[C@H](C(C)=O)[C@@]12C (stereo not given in full) | 53.3% [at 9.25 µM] | – |
| CCC(C)/C=C(C)/C=C/C1=CC2=C(Cl)C(=O)C(C)(OC(C)=O)C(=O)C2=CN1C(CCCN=C(N)N)C(=O)O (stereo not given) | 72.9% [at 17.3 µM] | – |
| C[C@@H]1O[C@@H](O[C@H]2[C@H](OC(=O)[C@]34CCC(C)(C)C[C@H]3C3=CCC5[C@@]6(C)C[C@H](O)[C@H](O[C@@H]7O[C@H](CO[C@@H]8OC[C@H](O)[C@H](O)[C@H]8O)[C@@H](O)[C@H](O)[C@H]7O)C(C)(C)C6CC[C@@]5(C)[C@]3(C)C[C@H]4O)OC[C@@H](O)[C@@H]2O)[C@H](O)[C@H](O[C@@H]2OC[C@](O)(CO)[C@H]2O)[C@H]1O[C@@H]1OC[C@H](O)[C@H](O[C@@H]2OC[C@@H](O)[C@H](O)[C@H]2O)[C@H]1O (stereo not given in full) | 72% [at 9.25 µM] | – |

| Structure (SMILES) | viability (% of control) | Potency |
| --- | --- | --- |
| C=C1CC[C@@H](O)[C@]2(C)C[C@H]3OC(=O)C(=C)[C@H]3CC12 (stereo not given in full) | – | 14.6 µM (active) |
| COc1cc2c(NC3CCN(C(C)C)CC3)nc(N3CCC(F)(F)CC3)nc2cc1OCCCN1CCCC1 | – | 5.17 µM (active) |
| COc1ccc(CCO[C@@H]2O[C@H](CO[C@@H]3OC[C@H](O)[C@H](O)[C@H]3O)[C@@H](O)[C@H](O)[C@H]2O)cc1 | 84.6% [at 17.3 µM] | – |
| COC(=O)C(C)C1CCC2(C)C(=O)C=CC(C)(O)C2C1O (stereo not given) | 78.7% | – |
| O=C(O)CC1(O)C(=O)Nc2ccccc21 (stereo not given) | – | 9.43 µM (active) |
| CC1=C2CC(=O)C(C)CC/C=C(\C)CC2OC1=O (stereo not given) | 102% | – |
| C=CC1C(O[C@@H]2O[C@H](CO)[C@@H](O)[C@H](O)[C@H]2O)OC=C(C(=O)OC)C1Cc1nccc2c1[nH]c1ccccc12 (stereo not given in full) | 69.7% [at 17.3 µM] | – |
| Nc1ncnc2c1nc(Cl)n2C1OC2COP(=O)(O)OC2C1O (stereo not given) | – | 0.517 µM (active) |
| C[C@H](O)[C@H](O)/C=C/c1cccc(O)c1CO | 100% | – |
| CC1(C)CC[C@]2(C(=O)O[C@@H]3O[C@H](CO)[C@@H](O)[C@H](O)[C@H]3O)CC[C@]3(C)C(=CCC4[C@@]5(C)C[C@@H](O)[C@H](O)[C@@](C)(CO)C5[C@H](O)C[C@]43C)C2[C@@H]1O (stereo not given in full) | 70.2% [at 17.3 µM] | – |
| Nc1ncnc2c1c(-c1ccc(Oc3ccccc3)cc1)cn2C1CCCC1 | – | 0.366 µM (active) |
| C=C1CC[C@@H]2C(C)(C)CCC[C@@]2(C)[C@@H]1CC/C(=C/C(=O)OC)COC(C)=O | 60.7% | – |
| O=c1ccn(C2OC(CO)C(O)C2O)c(=O)[nH]1 (stereo not given) | 79.6% | – |
| CC1(C)CC[C@@]2(C(=O)O[C@@H]3O[C@H](CO)[C@@H](O)[C@H](O)[C@H]3O)C(C1)C1=CCC3[C@@]4(C)CC[C@@H](O[C@@H]5O[C@H](C(=O)O)[C@@H](O[C@@H]6OC[C@@H](O)[C@H](O)[C@H]6O)[C@H](O[C@@H]6OC[C@](O)(CO)[C@H]6O)[C@H]5O)C(C)(C)C4CC[C@@]3(C)[C@]1(C)C[C@H]2O (stereo not given in full) | 11.6% [at 9.25 µM] | – |
| CN1CCN(C2Cc3ccccc3Sc3ccc(Cl)cc32)CC1 (stereo not given) | – | 3.35 µM (active) |
| CCC/C=C1\OC(=O)C2=C1CCC(O)C2O (stereo not given) | 82.1% | – |
| Cc1ccc([C@@H]2O[C@H](CO)[C@@H](O)[C@H](O)[C@H]2O)cc1Cc1ccc(-c2ccc(F)cc2)s1 | – | 18.6 µM (active) |
| CC(C)C(C#N)O[C@@H]1O[C@H](CO[C@@H]2O[C@@H](C)[C@H](O)[C@@H](O)[C@H]2O)[C@@H](O)[C@H](O)[C@H]1O (stereo not given in full) | 81.9% [at 17.3 µM] | – |
| CC(C)(O)C1=CCC23COC(C2)C(O)(C(=O)O)CCC13 (stereo not given) | 95.7% | – |
| CC(=O)c1c(OCCN2CCCCC2)c(OCCC(C)c2ccc(F)cc2)c2oc(C)nc2c1C (stereo not given) | – | 10.3 µM (active) |

— PubChem BioAssay (NCATS)
